Several values for one entry are separate records, joined by “and”; a condition that tells them apart may be missing. Equal entries are not always repeated. Inconclusive results are not listed. Where a call stands in place of a potency, no number is given. Some structures have more than one record in an assay (separate samples or runs), and their calls can disagree. Activity calls are given as the source filed them. Unless noted, calls come from the whole dose curve; as a rule, active = well fitted curve in the direction sought with a large enough effect in the repeat runs; inconclusive = weak or mixed curves; inactive = no such curve, though single readings can be large; an effect the other way counts as inactive or inconclusive.
Columns and labels:
[1] = target: Androgen receptor (Homo sapiens) (UniProt P10275); assay: qHTS assay to identify small molecule agonists of the androgen receptor (AR) signaling pathway in the presence of an antagonist (AID 1259381; calls by dose curve; note: nearly all actives have a fitted effect of over 15% in size)
Androgen receptor (Homo sapiens), sequence (P10275 whole entry, looked up): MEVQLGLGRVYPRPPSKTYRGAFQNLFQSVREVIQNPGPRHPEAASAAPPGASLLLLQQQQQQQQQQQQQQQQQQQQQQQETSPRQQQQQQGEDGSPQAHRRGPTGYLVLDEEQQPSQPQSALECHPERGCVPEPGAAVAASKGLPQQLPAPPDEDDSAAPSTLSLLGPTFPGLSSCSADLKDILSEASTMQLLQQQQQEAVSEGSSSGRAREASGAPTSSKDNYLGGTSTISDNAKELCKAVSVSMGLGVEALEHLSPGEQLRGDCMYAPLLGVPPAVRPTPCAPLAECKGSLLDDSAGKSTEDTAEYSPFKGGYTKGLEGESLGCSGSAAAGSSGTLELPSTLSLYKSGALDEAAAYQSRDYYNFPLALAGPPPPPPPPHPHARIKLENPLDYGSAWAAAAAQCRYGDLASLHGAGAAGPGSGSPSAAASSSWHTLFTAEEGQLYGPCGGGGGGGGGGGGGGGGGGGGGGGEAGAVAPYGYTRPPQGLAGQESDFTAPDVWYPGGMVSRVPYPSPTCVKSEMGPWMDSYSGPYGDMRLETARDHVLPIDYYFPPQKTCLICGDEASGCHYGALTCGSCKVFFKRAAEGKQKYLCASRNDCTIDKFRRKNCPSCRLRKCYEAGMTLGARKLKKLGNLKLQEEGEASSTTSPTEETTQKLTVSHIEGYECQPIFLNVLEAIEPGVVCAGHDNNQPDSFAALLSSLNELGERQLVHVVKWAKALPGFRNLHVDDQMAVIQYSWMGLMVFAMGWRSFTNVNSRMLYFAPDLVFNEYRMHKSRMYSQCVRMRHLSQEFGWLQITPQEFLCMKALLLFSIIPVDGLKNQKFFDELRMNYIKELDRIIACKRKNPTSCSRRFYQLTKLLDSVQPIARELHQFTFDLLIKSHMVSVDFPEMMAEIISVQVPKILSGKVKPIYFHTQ
Procedure, shortened: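 Test compounds at 15 concentrations were incubated for 16hr with MDA-kb2 reporter cells in presence of 3.0uM nilutamide (final). Signal: ONE-Glo luciferase luminescence.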

[2] = qHTS assay to identify small molecule antagonists of the estrogen receptor beta (ER-beta) signaling pathway - cell viability counter screen (AID 1259382); note: nearly all actives have a fitted effect of over 55% in size; note: potency is the fitted concentration of half-maximal effect
Procedure, shortened: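 In this multiplexed counter screen, cells were seeded at 2,000 per well in medium with 2% charcoal-stripped FBS and incubated 6 hr before compound and 1nM final E2 were added. Sixteen hours later, ATP-based luminescence reported viability.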

[3] = target: Estrogen receptor (Homo sapiens) (UniProt P03372); assay: qHTS assay to identify small molecule agonists of the estrogen receptor alpha (ER-alpha) signaling pathway in the presence of an antagonist (AID 1259383; calls by dose curve; note: top concentration of the series differs between compounds; nearly all actives have a fitted effect of over 15% in size)
Estrogen receptor (Homo sapiens), sequence (P03372 whole entry, looked up): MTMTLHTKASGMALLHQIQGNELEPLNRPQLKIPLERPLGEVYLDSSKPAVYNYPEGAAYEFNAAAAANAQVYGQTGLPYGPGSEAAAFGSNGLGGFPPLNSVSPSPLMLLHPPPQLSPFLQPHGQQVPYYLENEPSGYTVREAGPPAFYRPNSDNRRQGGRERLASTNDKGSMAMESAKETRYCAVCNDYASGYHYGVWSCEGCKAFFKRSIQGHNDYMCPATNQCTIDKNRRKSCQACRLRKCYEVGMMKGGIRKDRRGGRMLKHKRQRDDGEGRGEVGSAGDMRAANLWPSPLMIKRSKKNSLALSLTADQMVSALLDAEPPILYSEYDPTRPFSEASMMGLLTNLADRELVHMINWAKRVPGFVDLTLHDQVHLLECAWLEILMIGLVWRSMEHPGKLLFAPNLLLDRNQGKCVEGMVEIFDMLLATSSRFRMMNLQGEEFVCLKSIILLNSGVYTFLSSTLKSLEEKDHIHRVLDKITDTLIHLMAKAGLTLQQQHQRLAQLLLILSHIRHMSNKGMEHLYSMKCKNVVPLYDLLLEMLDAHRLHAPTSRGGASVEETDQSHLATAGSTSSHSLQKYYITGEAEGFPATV
Procedure, shortened: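 Stably transfected VM7Luc4E2 reporter cells, kept 5 days in charcoal-stripped serum, received ICI-182,780 at 10.0nM final before compound addition. Following 22hr incubation at 37C and 5% CO2, luciferase signal was read by luminescence.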

[4] = qHTS assay to identify small molecule agonists or antagonists of the thyroid stimulating hormone receptor (TSHR) signaling pathway - wild type cell line counter screen (AID 1259384; calls by dose curve)
Procedure, shortened: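 Wild-type HEK293 cells were plated 18 h at 37 C/5% CO2, pin-dosed with compound plus Ro20-1724 medium, held 30 min at room temperature, then given cAMP-d2 and anti-cAMP-cryptate; fluorescence was read after 1 h. Fifteen concentrations, triplicate.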

[5] = target: Thyrotropin receptor (Homo sapiens) (UniProt P16473); assay: qHTS assay to identify small molecule antagonists of the thyroid stimulating hormone receptor (TSHR) signaling pathway (AID 1259385; calls by dose curve; note: nearly all actives have a fitted effect of over 20% in size)
Thyrotropin receptor (Homo sapiens), sequence (P16473 whole entry, looked up): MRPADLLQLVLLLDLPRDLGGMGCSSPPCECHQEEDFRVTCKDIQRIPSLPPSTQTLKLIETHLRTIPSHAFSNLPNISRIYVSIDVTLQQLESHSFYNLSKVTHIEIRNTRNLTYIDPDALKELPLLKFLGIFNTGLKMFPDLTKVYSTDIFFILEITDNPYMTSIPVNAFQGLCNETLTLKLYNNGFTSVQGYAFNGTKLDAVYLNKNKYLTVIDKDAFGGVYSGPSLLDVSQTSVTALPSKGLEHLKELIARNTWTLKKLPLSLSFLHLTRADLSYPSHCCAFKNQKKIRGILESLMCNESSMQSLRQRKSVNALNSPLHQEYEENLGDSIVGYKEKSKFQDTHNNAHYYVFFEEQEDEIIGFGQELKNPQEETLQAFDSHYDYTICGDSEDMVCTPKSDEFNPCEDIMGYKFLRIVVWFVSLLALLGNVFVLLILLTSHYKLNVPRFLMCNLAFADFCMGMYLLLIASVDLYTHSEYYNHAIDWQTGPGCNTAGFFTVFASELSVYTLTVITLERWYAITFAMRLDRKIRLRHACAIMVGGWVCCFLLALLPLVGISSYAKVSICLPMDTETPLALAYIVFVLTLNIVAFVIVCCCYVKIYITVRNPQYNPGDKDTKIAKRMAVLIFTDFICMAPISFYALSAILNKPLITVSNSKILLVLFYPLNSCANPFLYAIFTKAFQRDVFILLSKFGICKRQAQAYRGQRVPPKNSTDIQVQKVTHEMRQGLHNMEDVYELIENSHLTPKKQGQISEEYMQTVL
Procedure, shortened: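 TSHR-HEK293 cells were plated and held 18 h at 37C/5% CO2, then given compound plus Ro20-1724 and stimulated with TSH at 1.5 ng/mL final. After 30 min at room temperature, cAMP was detected with cAMP-d2/anti-cAMP-cryptate (1 h) by fluorescence.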

[6] = qHTS assay to identify small molecule agonists of the estrogen receptor alpha (ER-alpha) signaling pathway in the presence of an antagonist - cell viability counter screen (AID 1259386);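 note: cells exposed to compounds for 22 h at 37 °C before the viability read; nearly all actives have a fitted effect of over 30% in size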; note: potency is the fitted concentration of half-maximal effect
Procedure, shortened: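 Viability counter screen using VM7Luc4E2 (full-length ER-alpha, four ERE-luciferase). The cells were treated with compounds alongside ICI-182,780 10.0nM for 22hr, and live-cell protease fluorescence was quantified with CellTiter-Fluor.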

[7] = qHTS assay to identify small molecule antagonists of the progesterone receptor (PR) signaling pathway - cell viability counter screen (AID 1346798); note: nearly all actives have a fitted effect of over 50% in size; note: potency is the fitted concentration of half-maximal effect
Procedure, shortened: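 PR-UAS-bla HEK293T cells, 3,000/well in 2% charcoal-stripped FBS medium, dosed with compounds plus R5020 agonist and incubated 16 h at 37C. Viability then measured in the same wells by CellTiter-Glo luminescence after 30 min at RT.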

[8] = qHTS assay to identify small molecule antagonists of the TGF-beta/Smad signaling pathway - cell viability counter screen (AID 1346824); note: nearly all actives have a fitted effect of over 50% in size; note: potency is the fitted concentration of half-maximal effect
Procedure, shortened: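 SBE-bla HEK 293T cells were plated overnight at 37 C, then given compounds in DMSO plus TGF-beta1 (added as 0.25 ng/mL solution) for 5 hr. After the bla read, CellTiter-Glo was added to the same wells and luminescence read after 30 min at room temperature.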

[9] = qHTS assay to identify small molecule agonists of the TGF-beta/Smad signaling pathway - cell viability counter screen (AID 1346829); note: nearly all actives have a fitted effect of over 45% in size; note: potency is the fitted concentration of half-maximal effect
Procedure, shortened: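 Compound-treated SBE-bla HEK 293T cells (5 hr, 37 C) were assessed for viability with CellTiter-Glo in parallel with the reporter read.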

[10] = qHTS assay to identify small molecule agonists of the TGF-beta/Smad signaling pathway (AID 1346859; active = well fitted activation curve with a large enough effect in the signal ratio in the repeat runs, not every such curve was filed as active; the % refers to the signal ratio; note: series mostly up to about 77 µM)
Procedure, shortened: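 SBE-bla HEK293T cells plated overnight, then compound exposure for 5 h at 37 C. Beta-lactamase reporter read with LiveBLAzer B/G FRET substrate after 2 h at room temperature, fluorescence at 405 nm excitation, 460/530 nm emission.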

[11] = target: Thyrotropin-releasing hormone receptor (Homo sapiens) (UniProt P34981); assay: qHTS assay to identify small molecule antagonists of the thyrotropin-releasing hormone receptor (TRHR) signaling pathway (AID 1346877; active = well fitted inhibition curve with a large enough effect in the repeat runs, not every such curve was filed as active; note: series mostly up to about 51 µM)
Thyrotropin-releasing hormone receptor (Homo sapiens), sequence (P34981 whole entry, looked up): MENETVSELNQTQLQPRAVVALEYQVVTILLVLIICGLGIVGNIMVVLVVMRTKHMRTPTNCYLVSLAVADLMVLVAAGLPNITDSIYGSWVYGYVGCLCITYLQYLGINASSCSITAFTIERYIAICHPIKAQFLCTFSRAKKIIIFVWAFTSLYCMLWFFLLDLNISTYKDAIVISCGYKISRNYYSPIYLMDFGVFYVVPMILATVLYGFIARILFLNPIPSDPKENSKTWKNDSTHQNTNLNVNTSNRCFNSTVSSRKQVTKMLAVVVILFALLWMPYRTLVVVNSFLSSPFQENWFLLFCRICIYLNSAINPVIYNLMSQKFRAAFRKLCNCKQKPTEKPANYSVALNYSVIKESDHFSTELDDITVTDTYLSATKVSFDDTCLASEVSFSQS
Procedure, shortened: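 Following an 18 h incubation at 37 °C and a 2 h calcium dye load, TRHR-HEK293 cells were exposed to compound (5 min, room temperature) and challenged with TRH, 1 nM final.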

[12] = target: Thyrotropin-releasing hormone receptor (Homo sapiens) (UniProt P34981); assay: qHTS assay to identify small molecule agonists of the thyrotropin-releasing hormone receptor (TRHR) signaling pathway (AID 1346891; calls by dose curve; note: potency is the fitted concentration of half-maximal effect; for activation: series mostly up to about 58 µM)
Procedure, shortened: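 HEK293 cells expressing TRHR plated 18 h at 37 C/5% CO2, calcium dye-loaded 2 h at 37 C, then compound added (agonist mode); kinetic calcium fluorescence read 3 min at 1 s intervals; 15 concentrations in triplicate.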

[13] = qHTS assay to identify small molecule agonists of the androgen receptor (AR) signaling pathway in the presence of an antagonist - cell viability counter screen (AID 1259379); note: nearly all actives have a fitted effect of over 25% in size; note: potency is the fitted concentration of half-maximal effect
Procedure, shortened: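 Seed MDA-kb2 at 3,000 cells/well; incubate 5 hr, 37C, 0% CO2. Add nilutamide to 3.0uM final, then pin compounds at 15 concentrations. Incubate 16 hr. Add CellTiter-Fluor at 15 hr, read fluorescence after 1 hr.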

[14] = Human pregnane X receptor (PXR) small molecule agonists, qHTS cell viability counter screen (AID 1346977); note: nearly all actives have a fitted effect of over 50% in size; note: potency is the fitted concentration of half-maximal effect
Procedure, shortened: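 PXR-Luc HepG2 cells (2,000/well, 5% charcoal-stripped FBS) preincubated 5 hr, then exposed to compounds 24 hr at 37 C. Viability read in the same wells by CellTiter-Fluor fluorescence, reagent added at 23 hr, 1 hr incubation.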

[15] = qHTS assay to identify small molecule agonists of the progesterone receptor (PR) signaling pathway - cell viability counter screen (AID 1346799; calls by dose curve; note: nearly all actives have a fitted effect of over 45% in size; note: potency is the fitted concentration of half-maximal effect)
Procedure, shortened: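 Counter screen in the PR-UAS-bla HEK293T wells (2% charcoal-stripped FBS, 16 h compound exposure at 37 C) after the bla read. CellTiter-Glo added, 30 min at room temperature, luminescence read as cell viability.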

[16] = target: Progesterone receptor (Homo sapiens) (UniProt P06401); assay: qHTS assay to identify small molecule agonists of the progesterone receptor (PR) signaling pathway (AID 1346784; calls by dose curve; note: nearly all actives have a fitted effect of over 30% in size)
Progesterone receptor (Homo sapiens), sequence (P06401 whole entry, looked up): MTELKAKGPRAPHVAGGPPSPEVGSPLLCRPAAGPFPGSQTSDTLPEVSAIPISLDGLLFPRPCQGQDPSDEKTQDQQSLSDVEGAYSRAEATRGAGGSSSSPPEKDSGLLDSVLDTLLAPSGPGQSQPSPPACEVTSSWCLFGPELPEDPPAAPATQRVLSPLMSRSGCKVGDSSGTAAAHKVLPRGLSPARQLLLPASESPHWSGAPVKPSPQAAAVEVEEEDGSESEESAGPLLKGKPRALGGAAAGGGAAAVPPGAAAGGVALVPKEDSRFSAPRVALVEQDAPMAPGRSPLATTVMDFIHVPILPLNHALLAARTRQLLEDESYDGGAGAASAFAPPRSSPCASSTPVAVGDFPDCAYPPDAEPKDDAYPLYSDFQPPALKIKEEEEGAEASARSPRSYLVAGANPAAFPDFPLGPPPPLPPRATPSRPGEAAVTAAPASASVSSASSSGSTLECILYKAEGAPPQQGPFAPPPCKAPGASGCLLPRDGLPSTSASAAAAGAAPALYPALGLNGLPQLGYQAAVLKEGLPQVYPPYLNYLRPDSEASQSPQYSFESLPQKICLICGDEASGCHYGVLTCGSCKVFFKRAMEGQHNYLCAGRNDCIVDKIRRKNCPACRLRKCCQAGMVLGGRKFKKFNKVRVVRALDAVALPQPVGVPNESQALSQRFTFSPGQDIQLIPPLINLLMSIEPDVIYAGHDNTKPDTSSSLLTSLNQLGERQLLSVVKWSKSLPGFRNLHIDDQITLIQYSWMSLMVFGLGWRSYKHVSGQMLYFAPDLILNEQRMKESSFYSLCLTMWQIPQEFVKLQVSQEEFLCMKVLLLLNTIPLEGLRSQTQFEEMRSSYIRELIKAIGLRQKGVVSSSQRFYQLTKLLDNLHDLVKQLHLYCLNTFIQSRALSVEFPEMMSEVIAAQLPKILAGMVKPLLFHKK
Procedure, shortened: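 PR-UAS-bla HEK 293T cells (beta-lactamase reporter under UAS) in 2% charcoal-stripped FBS, dosed with 23 nL compound after 6 hr, incubated 16hr at 37C. LiveBLAzer B/G FRET substrate added, fluorescence read after 2 hours.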

[17] = qHTS assay to identify small molecule agonists of the estrogen receptor beta (ER-beta) signaling pathway - cell viability counter screen (AID 1259380); note: nearly all actives have a fitted effect of over 30% in size; note: potency is the fitted concentration of half-maximal effect
Procedure, shortened: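 CellTiter-Glo read, 30 min RT, same wells as bla assay; cells ER-beta-UAS-bla HEK293T; 16 hr compound, 37C; medium 2% charcoal-stripped FBS.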

[18] = target: Progesterone receptor (Homo sapiens) (UniProt P06401); assay: qHTS assay to identify small molecule antagonists of the progesterone receptor (PR) signaling pathway (AID 1346795; active = well fitted inhibition curve with a large enough effect in the signal ratio in the repeat runs, not every such curve was filed as active; the % refers to the signal ratio)
Procedure, shortened: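 PR-UAS-bla HEK293T cells with beta-lactamase reporter under UAS control, in 2% charcoal-stripped FBS, treated with compounds plus 1 nM promegestone (R5020, final) for 16 hr at 37C. Read-out: FRET beta-lactamase substrate fluorescence after 2 hr at room temperature.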

SMILES	Potency [1]	Potency [2]	Potency [3]	outcome [4]	Potency [5]	Potency [6]	Potency [7]	Potency [8]	Potency [9]	outcome [10]	Potency [11]	Potency [12]	Potency [13]	Potency [14]	Potency [15]	Potency [16]	Potency [17]	Potency [18]
Oc1c(Cl)c(Cl)cc(Cl)c1Cl	inactive	inactive	inactive	inactive	inactive	inactive	inactive	inactive	inactive	inactive	inactive	inactive						
CCOCCOC(C)=O		inactive	inactive	inactive	inactive				inactive		inactive	inactive	inactive	inactive				
O=C(CCl)C(Cl)Cl			inactive	inactive	inactive		43.7 µM (active)	inactive	inactive		inactive	inactive	27.6 µM (active)	15.5 µM (active)	27.6 µM (active)			
O=C(O)C1C2CCC(O2)C1C(=O)O (stereo not given)				inactive	inactive	inactive		inactive	inactive	inactive	inactive	inactive	inactive			inactive		
CSCCCN=C=S		inactive		inactive	inactive	inactive	inactive	inactive			inactive	inactive		inactive	inactive	inactive	inactive	inactive
COP(=O)(OC)SCn1c(=O)oc2cc(Cl)cnc21	inactive	inactive	inactive	inactive		inactive	inactive	inactive	inactive	inactive				30.6 µM (active)	inactive	inactive		inactive
Oc1c(Br)c(Br)c(Br)c(Br)c1Br	inactive	inactive	inactive			inactive		inactive	inactive	inactive		inactive						
CN(C)c1ccc(N=Nc2ccccc2)cc1				inactive		48.6 µM (active)	inactive	inactive	inactive	inactive	inactive	inactive	48.6 µM (active)			inactive		
CCCCCCCCCCCCCCCC[n+]1ccccc1		29.8 µM (active) [middle of 4 runs]	inactive			71.7 µM (active) and 61.1 µM (active) and 60.3 µM (active)	50.8 µM (active) and 61.1 µM (active) and 60.3 µM (active)	43.6 µM (active) [middle of 4 runs]	54.2 µM (active) [middle of 4 runs]			36.3 µM (active) and inactive	25.5 µM (active) [middle of 4 runs]	30.6 µM (active) [middle of 4 runs]	50.8 µM (active) and 54.5 µM (active)	inactive		
CC(=O)c1cc(C(C)(C)C)cc2c1CCC2(C)C			inactive			inactive	inactive	inactive		inactive	inactive	inactive	inactive	inactive	inactive	inactive		inactive
CC(C)(O)c1cnn2c(-c3ccc(F)c(-c4c(F)cccc4C#N)c3)cnc2n1	inactive	inactive		inactive	inactive	inactive		inactive	inactive		inactive						27.3 µM (active)	
[Cd+2].[Cl-].[Cl-]		34.7 µM (active) and 54.5 µM (active)				61.6 µM (active) and 54.5 µM (active)	4.36 µM (active) and 2.73 µM (active)			inactive			inactive	794 nM (active) and 344 nM (active)	13.8 µM (active) and 6.11 µM (active)			
